A549 viability – Nrf2 qHTS screen for inhibitors: counterscreen for cytotoxicity; A549 ARE-Fluc cells, CellTiter-Fluor viability, 18-24 h; Potency, µM (top dose mostly 46 µM), without a hit: at the top dose activity change, negative = cytotoxicity, hits mostly inhibitors; hit rate 0.16% among 390,000; AID 504648, 2011; also: % is scaled to controls: 0 for no effect and ±100 for the full control effect
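A549 ARE_Fluc cells in 5% FBS OPTI-MEM were exposed to compounds in concentration-response for 18-24 h at 37 deg C. Viability was read by CellTiter-Fluor fluorescence (Ex 405/Em 525) after 30 min, before the luciferase read.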
S2 tox – Viability Counterscreen for Primary qHTS for Inhibitors of ATXN expression; S2 cells (HEK-293 line with an ATXN2-luciferase reporter) viability, CellTiter-Fluor protease fluorescence, 24 h; Potency, µM (top dose mostly 56.7 µM), hits mostly cytotoxic; hit rate 0.49% among 400,000; AID 651635, 2014; also: nearly all actives have a fitted effect of over 40% in size
Nrf2 inh – Nrf2 qHTS screen for inhibitors; A549 ARE-Fluc reporter, luciferase luminescence, 18-24 h; Potency, µM (titrated, usually from 46 µM), without a hit: at the highest dose activity change, negative = inhibition, actives largely listed as inhibitors; hit rate 2.1% among 360,000; AID 504444, 2011; also: % is scaled to controls: 0 for no effect and ±100 for the full control effect; nearly all actives have a fitted effect of over 60% in size
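A549 ARE_Fluc cells, 5000/well, 5% FBS OPTI-MEM; compounds in dose-response, 18-24 h at 37 °C/5% CO2; CellTiter-Fluor viability read (Ex 405/Em 525), then BugLite luciferase luminescence = Nrf2 activity.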
ATXN2 expr inh – Primary qHTS for Inhibitors of ATXN expression | AID 1745845, 2022 | Potency, µM (highest dose often 57 µM), for inactives: at the top dose activity change, negative = inhibition, actives largely listed as inhibitors | HEK-293 ATXN2-luciferase reporter, luminescence, 24 h | hit rate 0.72% among 360,000; also: % is scaled to controls: 0 for no effect and ±100 for the full control effect; nearly all actives have a fitted effect of over 55% in size
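qHTS (up to 57 uM final) was run with 24 h compound exposure of reporter cells at 37 °C. Each well was multiplexed: SteadyGlo luminescence measured ATXN2-luciferase expression after a fluorogenic Gly-Phe-AFC viability readout (25 uM final).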
Nrf2 ARE act – qHTS of Nrf2 Activators | hit rate 0.31% among 410,000 | AREc32 ARE-luciferase reporter (MCF7-derived line), luminescence, 24 h | AID 624171, 2012 | Potency, µM (series often up to 46.1 µM), for inactives: at the top dose activation, actives largely listed as activators; also: % of control where 0% means no effect; nearly all actives have a fitted effect of over 65% in size
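Steps: seed AREc32_Fluc cells (1000/well, 5% FBS OPTI-MEM); incubate overnight at 37 deg C; add 23 nL compound; incubate 24 hr; add Steady-Glo; hold 30 min RT; read luminescence.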
An asterisk follows results filed as active; i = inactive; ? = inconclusive; · = no result shown. In the library only some 2.9% were active in any assay of this set; here they are far more common. Calls follow the shape of the dose curve; as a rule, active = well fitted curve in the direction sought with a large enough effect; inconclusive = small, poorly fitted or top-dose-only effect, or another doubt; inactive = no such curve, though single readings can be large; an effect the other way counts as inactive or inconclusive. Potency is read from the fitted curve at half-maximal effect.

SMILES | A549 viability | S2 tox | Nrf2 inh | ATXN2 expr inh | Nrf2 ARE act
COc1ccc(Nc2oc(COc3ccc(Cl)cc3)nc2C#N)cc1 | -10% | ? | ? | 14µM* | 4%
Cc1c(C#N)c(O)n(C)c(=O)c1N=Nc1ccc(S(N)(=O)=O)cc1 | 20% | ? | 21% | · | 0%
CNc1ccc(Br)cc(C(=O)/C=C/c2ccc(OC)cc2)c1=O | 0% | i | 0% | ? | ?
Cn1c(=O)c(F)c(Nc2ccc(I)cc2F)c2c(=O)n(C[C@@H](O)CO)cnc21 | · | · | · | -11% | ·
COc1cccc(-c2cc3c(c(OC)c2)OCCN(Cc2ccccc2O)C3)n1 | · | i | · | · | ·
COc1ccc(C(CC(=O)Nc2ccc(F)c(Cl)c2)N2Cc3ccccc3C2=O)cc1OC (configuration not stated) | -3% | i | -4% | -9% | 6%
O=C(Nc1cccc(S(=O)(=O)N2CCCCC2)c1)c1cc2ccccc2o1 | -12% | i | 23µM* | 10% | 2%
O=C(Nc1cccc(C(=O)O)c1)Nc1ccc2c(c1)OCO2 | 2% | i | ? | 5µM* | -3%
CSCCC(NS(=O)(=O)c1ccc2c(c1)oc(=O)n2C)C(=O)Nc1ccc(Cl)cc1 (configuration not stated) | 6% | i | -18% | 9% | -1%
CN1CCN(c2ccccc2NC(=O)c2ccc([N+](=O)[O-])o2)CC1 | -14% | ? | -7% | ? | -2%
c1ccc(-c2cc3c(-n4cccc4)ncnc3o2)cc1 | -3% | ? | 16% | 11% | 3.2µM*
Cc1ccc(NC(=O)C2CCN(S(=O)(=O)c3ccc(N4CCCC4=O)cc3)CC2)cc1Cl | -5% | i | 10µM* | ? | 0%
Cc1cccc2nc(CNC(=O)CN3Cc4ccccc4OC(c4ccccc4F)C3)cn12 (configuration not stated) | · | i | · | · | ·
CC(=O)OCC(=O)C1(O)CCC2C3CC(C)C4=CC(=O)C=CC4(C)C3(F)C(O)CC21C (configuration not stated) | 4% | i | 0.058µM* | 1% | 1%
Nc1nc(SCC(=O)Nc2cccc(F)c2)n[nH]1 | -1% | ? | 6% | · | 0%
O=C(Nc1nc(-c2ccc(S(=O)(=O)N3CCCCCC3)cc2)cs1)c1cccs1 | -11% | ? | 6.5µM* | ? | 3%
COC(=O)c1cc(NC(=O)CN(c2cccc(OC)c2)S(=O)(=O)c2ccccc2)ccc1Cl | -10% | i | 23µM* | -14% | 2%
CC(O)(C#Cc1ccc2c(c1)N(c1nc(N)ncc1Cl)CC2)c1nccs1 (configuration not stated) | · | · | · | -17% | ·
COc1ccc(S(=O)(=O)N2CCN(C(=O)c3cc(-c4ccc(Br)cc4)n[nH]3)CC2)cc1OC | -13% | i | 21µM* | ? | 3%
Cc1c(Cl)cccc1NC(=O)N1CCN(Cc2cc(=O)n3nc(-c4ccccc4F)sc3n2)CC1 | 3% | i | · | 12% | 11%
Cc1nn(C)cc1CN(C)Cc1ccc(OCC(O)CN2CCCCC2)cc1 (configuration not stated) | -18% | ? | 34% | -17% | 0%
O=C(CCCN1C(=O)/C(=C/c2ccccc2Cl)SC1=S)NNC(=O)c1cccnc1 | -12% | i | ? | ? | 11%
COc1ccc(S(=O)(=O)N2CCN(Cc3nc4ccc(C)cc4o3)CC2)cc1Cl | 21% | i | · | -20% | 3%
CCOC(=O)c1cnc2ccc(OC(F)(F)F)cc2c1Nc1ccccc1C(=O)O | -17% | i | -25% | 1% | 0%
COc1ccccc1CC(=O)Nc1ccc2nc(Nc3cccc(Cl)c3)cc(C)c2c1 | -18% | i | ? | 0% | 0%
SMILES | A549 viability | S2 tox | Nrf2 inh | ATXN2 expr inh | Nrf2 ARE act
O=C(COc1ccc(Cl)cc1)Nc1ccc(N2CCN(C(=O)c3ccco3)CC2)cc1 | -1% | i | 23µM* | -20% | 0%
CC(C)(C)c1ccc(Cn2nnc3c(=O)[nH]c(C4CCN(C(=O)c5ccco5)CC4)nc32)cc1 | ? | i | 26µM* | -19% | 3%
CCN(CC)S(=O)(=O)c1ccc(N/N=C/c2cc(OC)ccc2O)nc1 | 0% | i | -10% | 3.2µM* | -1%
O=C(c1cccc(F)c1)N(Cc1cc2cc3c(cc2nc1N1CCOCC1)CCC3)CC1CCCO1 (configuration not stated) | · | i | · | · | ·
O=C(c1ccc(Cl)cc1)N1CCN(c2ccc([N+](=O)[O-])c(NCc3cccnc3)c2)CC1 | ? | i | 26µM* | ? | 4%
Oc1cc(-c2nc3ccccc3s2)cc2c1OCCN(Cc1cccn1-c1ncccn1)C2 | · | i | · | · | ·
O=C(Nc1ccc(C(F)(F)F)cc1)N1CCN(c2ccnc3cc(Cl)ccc23)CC1 | ? | ? | 18µM* | ? | 10%
S=C1NC2=C(CCC/C2=C\c2ccccc2)C(c2ccccc2)N1 (configuration not stated) | -1% | i | -20% | -3% | 1%
Cc1ccc(-c2noc(CSc3nnc(C)n3-c3ccc(C)c(C)c3)n2)cc1 | -12% | ? | 16µM* | ? | 5%
CC(C)Oc1ccc(C(=O)Nc2nc3ccccc3[nH]2)cc1 | -9% | i | ? | 4.5µM* | -1%
CCc1cc(C(=O)N2CCCC(N3CCN(c4cccc(C(F)(F)F)c4)CC3)C2)n(C)n1 (configuration not stated) | -17% | i | 8.2µM* | -29% | 0%
Cc1ncc2c(c1CNC(=O)c1ccccc1F)CCN(C(=O)c1csc(-c3cccs3)n1)C2 | · | i | · | · | ·
Cc1sc2nc(C3CC3)nc(SCC(=O)N3CC(=O)Nc4ccccc43)c2c1C | -20% | i | 7.3µM* | -10% | 1%
CC(C)c1ccc(S(=O)(=O)/N=C2/C=C(Sc3ncn[nH]3)C(=O)c3ccccc32)cc1 | ? | ? | 18µM* | 14µM* | -3%
Cc1cc(NC(=O)c2ccccc2F)n(-c2nc3ccccc3[nH]2)n1 | -1% | i | -29% | 1% | 9%
O=C(CCl)Nc1cc(-c2ccccc2)nn1-c1ccccc1 | 5% | 32µM* | 15% | ? | ?
COCCNc1oc(/C=C/c2ccccc2)nc1C#N | -5% | · | ? | 55% | 2%
CCOC(=O)c1ccc(NS(=O)(=O)c2ccc(-c3cc(C)no3)cc2)cc1 | -1% | · | -15% | · | -1%
Cc1ccc(O)c(NC(=O)CSc2n[nH]c(-c3ccccc3)n2)c1 | -6% | i | -11% | -22% | 6%
CCN(CC)C(=O)c1nn(-c2ccccc2)c2c1C1CCC2(C)C1(C)C (configuration not stated) | -18% | i | 16µM* | ? | 5%
O=C(c1cc(COc2cccc(C(F)(F)F)c2)on1)N1CCC(c2ccncc2)CC1 | -12% | ? | 13µM* | 14µM* | 2%
